# According to publication PMC7862700, “An all-to-all approach to the identification of sequence-specific readers for epigenetic DNA modifications on cytosine”:
# Key:
# Assay in all cases: DAPPL (digital affinity profiling via proximity ligation, sequencing); 10 mM Tris-HCl pH 7.5, 50 mM NaCl, 1 mM DTT, 4% glycerol, room temperature, 30 min; GST-TFs on glutathione beads, 16-mer random dsDNA library, 0.1% formaldehyde crosslink after washing; high values mean tight binding
# FLI1 = target: T1, FLI1 (Homo sapiens, UniProt Q01543 1-452); details: protein: recombinant; tags: N-terminal GST; dsDNA, one strand shown
# T1 sequence: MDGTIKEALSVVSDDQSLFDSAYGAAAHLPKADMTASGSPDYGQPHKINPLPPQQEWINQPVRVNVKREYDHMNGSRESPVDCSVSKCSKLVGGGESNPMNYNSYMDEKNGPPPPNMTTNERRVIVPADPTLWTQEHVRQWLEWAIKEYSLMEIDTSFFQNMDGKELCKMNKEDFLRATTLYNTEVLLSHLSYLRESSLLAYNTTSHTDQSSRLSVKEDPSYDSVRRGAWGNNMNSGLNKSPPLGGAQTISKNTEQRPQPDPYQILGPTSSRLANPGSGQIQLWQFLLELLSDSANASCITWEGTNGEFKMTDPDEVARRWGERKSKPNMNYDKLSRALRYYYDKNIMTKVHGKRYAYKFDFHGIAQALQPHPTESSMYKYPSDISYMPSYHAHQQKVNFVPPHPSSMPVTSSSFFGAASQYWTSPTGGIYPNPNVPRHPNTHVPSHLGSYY
# How it was run: (§1)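 A tag-only sample was pooled with DNA-barcoded human transcription factors that had been expressed in yeast as GST fusions and captured on glutathione beads. The pools were incubated for 30 min at room temperature with 200 nmole of a random double-stranded 16-mer DNA library in Tris/NaCl/DTT/glycerol buffer, then washed, crosslinked with 0.1% formaldehyde, proximity-ligated (BsaI/T4 ligase, 1 h, 37 °C), PCR-amplified and sequenced on an Illumina NextSeq500. Binding signal is each hexamer's read frequency for a factor divided by its frequency for the tag-only sample.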
# ELK1 = target: T2, ELK1 (Homo sapiens, UniProt P19419 1-428); details: protein: recombinant; tags: N-terminal GST; dsDNA, one strand shown
# T2 sequence: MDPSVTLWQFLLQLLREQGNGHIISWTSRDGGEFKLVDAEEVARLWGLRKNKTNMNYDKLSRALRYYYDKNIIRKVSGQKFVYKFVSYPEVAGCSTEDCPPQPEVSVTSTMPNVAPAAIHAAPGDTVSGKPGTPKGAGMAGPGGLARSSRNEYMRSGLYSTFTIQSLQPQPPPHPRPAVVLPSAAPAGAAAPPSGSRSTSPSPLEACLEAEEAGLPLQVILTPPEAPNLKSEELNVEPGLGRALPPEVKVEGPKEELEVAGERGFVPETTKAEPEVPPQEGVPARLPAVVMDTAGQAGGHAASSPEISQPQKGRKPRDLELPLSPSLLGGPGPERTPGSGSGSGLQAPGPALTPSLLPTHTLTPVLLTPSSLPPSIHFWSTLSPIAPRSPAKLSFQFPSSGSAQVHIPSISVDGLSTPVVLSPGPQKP
# How it was run: as §1
# GABPA = target: T3, GABPA (Homo sapiens, UniProt Q06546 1-454); details: protein: recombinant; tags: N-terminal GST; dsDNA, one strand shown
# T3 sequence: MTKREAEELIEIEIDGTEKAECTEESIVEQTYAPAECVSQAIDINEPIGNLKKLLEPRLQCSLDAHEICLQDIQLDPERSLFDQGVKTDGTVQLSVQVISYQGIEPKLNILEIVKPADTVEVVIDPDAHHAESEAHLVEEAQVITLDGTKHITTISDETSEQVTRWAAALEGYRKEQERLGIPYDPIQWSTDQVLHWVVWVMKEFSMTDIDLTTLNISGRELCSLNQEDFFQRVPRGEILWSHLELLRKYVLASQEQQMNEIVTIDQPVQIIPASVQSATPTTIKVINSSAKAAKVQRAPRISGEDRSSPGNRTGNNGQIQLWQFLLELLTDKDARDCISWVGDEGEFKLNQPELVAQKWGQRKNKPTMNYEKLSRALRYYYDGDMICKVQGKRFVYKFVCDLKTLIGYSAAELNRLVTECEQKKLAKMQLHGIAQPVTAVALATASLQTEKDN
# How it was run: as §1
# ERG = target: T4, ERG (Homo sapiens, UniProt P11308 1-479); details: protein: recombinant; tags: N-terminal GST; dsDNA, one strand shown
# T4 sequence: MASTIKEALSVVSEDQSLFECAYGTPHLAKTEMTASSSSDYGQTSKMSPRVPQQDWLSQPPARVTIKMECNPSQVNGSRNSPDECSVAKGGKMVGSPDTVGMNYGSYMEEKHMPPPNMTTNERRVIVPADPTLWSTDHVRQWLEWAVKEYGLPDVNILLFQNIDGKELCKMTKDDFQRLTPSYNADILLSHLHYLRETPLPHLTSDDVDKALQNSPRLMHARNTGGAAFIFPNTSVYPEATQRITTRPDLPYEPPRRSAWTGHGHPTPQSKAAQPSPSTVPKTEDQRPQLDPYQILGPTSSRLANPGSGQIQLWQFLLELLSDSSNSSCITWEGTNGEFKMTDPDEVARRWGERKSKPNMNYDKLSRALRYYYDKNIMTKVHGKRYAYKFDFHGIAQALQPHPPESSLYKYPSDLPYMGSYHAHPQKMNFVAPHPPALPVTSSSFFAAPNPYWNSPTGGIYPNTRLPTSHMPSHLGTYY
# How it was run: as §1
# ELF1 = ELF1 (Homo sapiens, UniProt P32519 1-619); details: protein: recombinant; tags: N-terminal GST; dsDNA, one strand shown
# How it was run: as §1
# EHF = target: T5, EHF (Homo sapiens, UniProt Q9NZC4 1-300); details: protein: recombinant; tags: N-terminal GST; dsDNA, one strand shown
# T5 sequence: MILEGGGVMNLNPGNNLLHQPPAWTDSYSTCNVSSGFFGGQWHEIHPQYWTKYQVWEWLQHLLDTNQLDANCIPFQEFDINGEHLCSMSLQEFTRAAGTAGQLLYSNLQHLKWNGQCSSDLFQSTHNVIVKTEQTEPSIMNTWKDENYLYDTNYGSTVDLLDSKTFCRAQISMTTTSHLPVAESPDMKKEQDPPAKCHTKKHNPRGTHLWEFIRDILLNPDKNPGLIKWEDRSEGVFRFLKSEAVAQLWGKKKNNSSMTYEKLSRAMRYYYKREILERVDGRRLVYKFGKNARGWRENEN
# How it was run: as §1
# SPI1 = SPI1 (Homo sapiens, UniProt P17947 1-270); details: protein: recombinant; tags: N-terminal GST; dsDNA, one strand shown
# How it was run: as §1
# SPIB = SPIB (Homo sapiens, UniProt Q01892 1-262); details: protein: recombinant; tags: N-terminal GST; dsDNA, one strand shown
# How it was run: as §1
# ELK3 = target: T6, ELK3 (Homo sapiens, UniProt P41970 1-407); details: protein: recombinant; tags: N-terminal GST; dsDNA, one strand shown
# T6 sequence: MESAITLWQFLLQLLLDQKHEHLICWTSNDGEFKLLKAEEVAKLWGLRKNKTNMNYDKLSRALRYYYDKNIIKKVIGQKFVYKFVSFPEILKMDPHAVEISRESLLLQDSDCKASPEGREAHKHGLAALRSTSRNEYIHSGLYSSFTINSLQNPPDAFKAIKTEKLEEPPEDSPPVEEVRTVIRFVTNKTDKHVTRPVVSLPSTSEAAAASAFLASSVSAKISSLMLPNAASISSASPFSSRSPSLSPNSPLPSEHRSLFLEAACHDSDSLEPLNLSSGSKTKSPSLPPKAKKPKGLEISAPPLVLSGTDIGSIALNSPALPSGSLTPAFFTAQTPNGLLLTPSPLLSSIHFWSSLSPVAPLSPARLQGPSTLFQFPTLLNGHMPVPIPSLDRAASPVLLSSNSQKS
# How it was run: as §1
# FEV = target: T7, FEV (Homo sapiens, UniProt Q99581 1-238); details: protein: recombinant; tags: N-terminal GST; dsDNA, one strand shown
# T7 sequence: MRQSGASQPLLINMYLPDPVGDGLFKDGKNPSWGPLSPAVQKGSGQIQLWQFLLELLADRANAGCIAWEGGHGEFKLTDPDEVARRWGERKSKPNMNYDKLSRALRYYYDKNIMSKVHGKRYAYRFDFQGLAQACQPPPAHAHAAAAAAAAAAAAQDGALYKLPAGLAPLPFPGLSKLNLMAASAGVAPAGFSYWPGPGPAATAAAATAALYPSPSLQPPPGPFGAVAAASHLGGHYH
# How it was run: as §1
# ETV5 = ETV5 (Homo sapiens, UniProt P41161 1-510); details: protein: recombinant; tags: N-terminal GST; dsDNA, one strand shown
# How it was run: as §1
# HSF1 = HSF1 (Homo sapiens, UniProt Q00613 1-529); details: protein: recombinant; tags: N-terminal GST; chain copies: 3; dsDNA, one strand shown
# How it was run: as §1
# SPIC = target: T8, SPIC (Homo sapiens, UniProt Q8N5J4 1-248); details: protein: recombinant; tags: N-terminal GST; dsDNA, one strand shown
# T8 sequence: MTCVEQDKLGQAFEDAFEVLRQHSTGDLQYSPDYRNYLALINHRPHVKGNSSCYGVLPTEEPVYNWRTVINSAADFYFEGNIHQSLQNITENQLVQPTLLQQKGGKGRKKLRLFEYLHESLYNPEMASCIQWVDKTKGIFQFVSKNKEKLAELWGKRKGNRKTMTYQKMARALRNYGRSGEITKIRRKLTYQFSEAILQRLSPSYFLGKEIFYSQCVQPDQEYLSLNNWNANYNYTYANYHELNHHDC
# How it was run: as §1
# ELF4 = ELF4 (Homo sapiens, UniProt Q99607 1-663); details: protein: recombinant; tags: N-terminal GST; dsDNA, one strand shown
# How it was run: as §1
# ELK4 = target: T9, ELK4 (Homo sapiens, UniProt P28324-2 1-405); details: protein: recombinant; tags: N-terminal GST; dsDNA, one strand shown
# T9 sequence: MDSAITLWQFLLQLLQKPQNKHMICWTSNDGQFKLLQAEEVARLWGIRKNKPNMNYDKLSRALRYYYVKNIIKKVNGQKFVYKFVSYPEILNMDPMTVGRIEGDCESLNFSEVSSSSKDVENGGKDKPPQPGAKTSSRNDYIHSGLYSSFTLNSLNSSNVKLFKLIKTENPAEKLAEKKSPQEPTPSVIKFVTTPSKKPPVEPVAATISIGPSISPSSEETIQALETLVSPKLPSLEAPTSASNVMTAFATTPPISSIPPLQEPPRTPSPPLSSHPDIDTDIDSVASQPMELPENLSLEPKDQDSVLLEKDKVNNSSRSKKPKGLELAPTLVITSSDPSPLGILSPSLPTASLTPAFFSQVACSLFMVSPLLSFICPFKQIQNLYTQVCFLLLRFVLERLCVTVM
# How it was run: as §1
# ETV2 = target: T10, ETV2 (Homo sapiens, UniProt O00321 1-342); details: protein: recombinant; tags: N-terminal GST; dsDNA, one strand shown
# T10 sequence: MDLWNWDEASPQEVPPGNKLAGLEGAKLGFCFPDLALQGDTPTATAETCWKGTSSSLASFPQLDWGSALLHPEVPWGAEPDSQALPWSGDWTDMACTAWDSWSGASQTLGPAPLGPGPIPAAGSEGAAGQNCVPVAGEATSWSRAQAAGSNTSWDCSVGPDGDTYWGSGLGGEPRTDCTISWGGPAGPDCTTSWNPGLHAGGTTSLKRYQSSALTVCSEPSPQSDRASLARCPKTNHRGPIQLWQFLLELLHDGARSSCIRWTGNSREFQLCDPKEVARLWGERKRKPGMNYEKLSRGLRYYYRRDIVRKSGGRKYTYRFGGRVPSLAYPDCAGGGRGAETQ
# How it was run: as §1
# ELF3 = target: T11, ELF3 (Homo sapiens, UniProt P78545 1-371); details: protein: recombinant; tags: N-terminal GST; dsDNA, one strand shown
# T11 sequence: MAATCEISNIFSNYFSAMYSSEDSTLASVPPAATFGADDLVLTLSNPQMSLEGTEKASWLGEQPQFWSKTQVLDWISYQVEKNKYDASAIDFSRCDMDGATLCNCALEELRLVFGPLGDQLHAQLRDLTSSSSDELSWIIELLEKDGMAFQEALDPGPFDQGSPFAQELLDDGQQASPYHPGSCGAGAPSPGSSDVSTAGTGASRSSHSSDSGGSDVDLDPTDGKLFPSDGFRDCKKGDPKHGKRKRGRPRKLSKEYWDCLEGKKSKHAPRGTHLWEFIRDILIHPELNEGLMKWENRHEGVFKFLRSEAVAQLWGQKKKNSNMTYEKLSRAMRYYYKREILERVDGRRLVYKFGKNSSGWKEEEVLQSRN
# How it was run: as §1
# CRX = CRX (Homo sapiens, UniProt O43186 1-299); details: protein: recombinant; tags: N-terminal GST; dsDNA, one strand shown
# How it was run: as §1
# ETV1 = ETV1 (Homo sapiens, UniProt P50549 1-477); details: protein: recombinant; tags: N-terminal GST; dsDNA, one strand shown
# How it was run: as §1
# Chain of ETV1 (P50549 whole entry): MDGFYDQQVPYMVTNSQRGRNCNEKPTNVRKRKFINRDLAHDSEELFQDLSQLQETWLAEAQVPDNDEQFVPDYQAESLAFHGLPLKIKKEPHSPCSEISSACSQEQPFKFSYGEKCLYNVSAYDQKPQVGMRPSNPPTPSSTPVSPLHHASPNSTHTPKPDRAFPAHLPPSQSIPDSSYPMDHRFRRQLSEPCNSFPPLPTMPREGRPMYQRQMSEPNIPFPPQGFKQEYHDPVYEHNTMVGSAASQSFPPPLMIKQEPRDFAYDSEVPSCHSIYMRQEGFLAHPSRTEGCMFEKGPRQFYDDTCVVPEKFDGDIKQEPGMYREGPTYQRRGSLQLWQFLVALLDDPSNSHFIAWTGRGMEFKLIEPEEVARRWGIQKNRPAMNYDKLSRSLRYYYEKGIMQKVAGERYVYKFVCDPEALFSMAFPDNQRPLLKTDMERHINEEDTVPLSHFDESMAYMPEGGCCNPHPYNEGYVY
# Chain of SPIB (Q01892 whole entry): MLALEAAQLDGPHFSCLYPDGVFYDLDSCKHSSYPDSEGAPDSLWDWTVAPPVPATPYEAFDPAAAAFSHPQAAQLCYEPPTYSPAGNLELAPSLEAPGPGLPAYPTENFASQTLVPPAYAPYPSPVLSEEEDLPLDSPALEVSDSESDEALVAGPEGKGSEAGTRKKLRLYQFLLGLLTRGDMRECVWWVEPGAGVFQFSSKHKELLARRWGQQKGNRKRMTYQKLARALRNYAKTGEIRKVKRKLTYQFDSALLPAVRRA
# Chain of ETV5 (P41161 whole entry): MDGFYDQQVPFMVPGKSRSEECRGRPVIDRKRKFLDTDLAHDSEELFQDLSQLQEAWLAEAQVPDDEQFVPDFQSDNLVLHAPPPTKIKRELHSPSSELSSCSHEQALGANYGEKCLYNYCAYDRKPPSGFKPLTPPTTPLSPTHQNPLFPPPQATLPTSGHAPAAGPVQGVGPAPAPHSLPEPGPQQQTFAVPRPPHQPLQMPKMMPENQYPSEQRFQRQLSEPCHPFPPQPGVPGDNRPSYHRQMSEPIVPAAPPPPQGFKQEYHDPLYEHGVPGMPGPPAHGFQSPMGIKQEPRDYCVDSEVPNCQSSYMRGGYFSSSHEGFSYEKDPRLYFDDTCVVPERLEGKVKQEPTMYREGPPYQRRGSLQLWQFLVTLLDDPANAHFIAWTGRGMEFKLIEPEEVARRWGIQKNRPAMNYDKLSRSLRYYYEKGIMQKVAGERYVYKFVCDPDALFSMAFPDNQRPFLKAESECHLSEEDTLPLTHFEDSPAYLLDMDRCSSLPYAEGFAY
# Chain of HSF1 (Q00613 whole entry): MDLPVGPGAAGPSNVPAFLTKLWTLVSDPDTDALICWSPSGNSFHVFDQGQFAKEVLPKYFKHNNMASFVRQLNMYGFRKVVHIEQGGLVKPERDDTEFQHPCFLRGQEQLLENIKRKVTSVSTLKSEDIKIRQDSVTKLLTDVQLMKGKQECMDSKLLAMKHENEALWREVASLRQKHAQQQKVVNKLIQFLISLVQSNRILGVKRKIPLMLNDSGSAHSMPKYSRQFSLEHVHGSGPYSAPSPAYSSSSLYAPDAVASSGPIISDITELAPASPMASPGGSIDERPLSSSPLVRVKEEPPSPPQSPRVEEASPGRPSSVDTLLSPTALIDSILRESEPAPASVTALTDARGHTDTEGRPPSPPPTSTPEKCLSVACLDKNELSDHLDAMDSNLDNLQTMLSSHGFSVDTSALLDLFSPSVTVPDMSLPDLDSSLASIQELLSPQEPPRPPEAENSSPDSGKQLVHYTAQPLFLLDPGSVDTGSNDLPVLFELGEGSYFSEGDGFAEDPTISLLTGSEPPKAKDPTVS
# Chain of ELF1 (P32519 whole entry): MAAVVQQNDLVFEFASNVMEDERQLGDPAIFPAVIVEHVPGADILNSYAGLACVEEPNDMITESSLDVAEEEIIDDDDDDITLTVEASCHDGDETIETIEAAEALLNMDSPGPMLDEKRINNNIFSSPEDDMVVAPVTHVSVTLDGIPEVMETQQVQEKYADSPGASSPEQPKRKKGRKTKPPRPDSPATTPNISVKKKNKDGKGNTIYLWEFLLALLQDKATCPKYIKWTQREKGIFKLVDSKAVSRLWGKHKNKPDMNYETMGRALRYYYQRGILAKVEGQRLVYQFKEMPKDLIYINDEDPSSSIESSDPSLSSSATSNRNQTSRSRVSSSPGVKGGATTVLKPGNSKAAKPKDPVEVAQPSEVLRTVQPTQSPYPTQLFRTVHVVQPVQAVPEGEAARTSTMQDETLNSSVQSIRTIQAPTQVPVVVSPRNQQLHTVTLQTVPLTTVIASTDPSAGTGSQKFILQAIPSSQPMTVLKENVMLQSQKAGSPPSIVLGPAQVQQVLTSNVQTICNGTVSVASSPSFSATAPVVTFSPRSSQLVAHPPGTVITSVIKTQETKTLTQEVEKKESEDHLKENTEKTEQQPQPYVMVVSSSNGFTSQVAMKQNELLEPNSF
# Chain of ELF4 (Q99607 whole entry): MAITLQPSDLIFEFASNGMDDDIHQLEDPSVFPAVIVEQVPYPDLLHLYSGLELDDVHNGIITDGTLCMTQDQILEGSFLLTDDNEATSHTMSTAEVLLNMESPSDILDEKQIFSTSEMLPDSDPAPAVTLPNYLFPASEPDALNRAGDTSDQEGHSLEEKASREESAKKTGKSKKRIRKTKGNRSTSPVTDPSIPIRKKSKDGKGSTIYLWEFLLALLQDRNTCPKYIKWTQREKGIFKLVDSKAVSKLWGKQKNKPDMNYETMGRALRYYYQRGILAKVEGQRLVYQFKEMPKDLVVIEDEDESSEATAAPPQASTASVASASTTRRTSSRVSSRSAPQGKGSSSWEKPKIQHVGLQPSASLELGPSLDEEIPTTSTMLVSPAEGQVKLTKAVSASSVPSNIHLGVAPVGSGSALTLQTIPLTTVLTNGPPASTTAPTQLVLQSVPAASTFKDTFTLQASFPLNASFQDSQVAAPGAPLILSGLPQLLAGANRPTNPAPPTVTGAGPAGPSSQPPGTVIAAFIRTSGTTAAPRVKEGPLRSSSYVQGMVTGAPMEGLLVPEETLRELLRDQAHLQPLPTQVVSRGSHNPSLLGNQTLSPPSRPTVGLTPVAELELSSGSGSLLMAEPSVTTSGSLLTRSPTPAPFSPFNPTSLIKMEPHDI
# Chain of CRX (O43186 whole entry): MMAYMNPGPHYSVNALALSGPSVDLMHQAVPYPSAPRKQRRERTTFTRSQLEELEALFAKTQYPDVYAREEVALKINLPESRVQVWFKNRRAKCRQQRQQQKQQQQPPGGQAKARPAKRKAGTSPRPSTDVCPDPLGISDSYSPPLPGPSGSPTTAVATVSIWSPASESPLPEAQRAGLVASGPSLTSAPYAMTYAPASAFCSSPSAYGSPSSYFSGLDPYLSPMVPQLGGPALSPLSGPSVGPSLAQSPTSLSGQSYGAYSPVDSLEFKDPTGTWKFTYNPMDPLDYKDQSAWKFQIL
sequence,measurement,setting,value
TACTCG,binding signal,FLI1,"1.33 fold enrichment (6-mer frequency, TF over GST control)"
same,binding signal,ELK1,"1.29 fold enrichment (6-mer frequency, TF over GST control)"
same,binding signal,GABPA,"1.34 fold enrichment (6-mer frequency, TF over GST control)"
same,binding signal,ERG,"1.14 fold enrichment (6-mer frequency, TF over GST control)"
same,binding signal,ELF1,"1.34 fold enrichment (6-mer frequency, TF over GST control)"
same,binding signal,EHF,"1.16 fold enrichment (6-mer frequency, TF over GST control)"
same,binding signal,SPI1,"1.22 fold enrichment (6-mer frequency, TF over GST control)"
same,binding signal,SPIB,"1.18 fold enrichment (6-mer frequency, TF over GST control)"
same,binding signal,ELK3,"1.22 fold enrichment (6-mer frequency, TF over GST control)"
same,binding signal,FEV,"1.23 fold enrichment (6-mer frequency, TF over GST control)"
same,binding signal,ETV5,"1.28 fold enrichment (6-mer frequency, TF over GST control)"
same,binding signal,HSF1,"1.72 fold enrichment (6-mer frequency, TF over GST control)"
same,binding signal,SPIC,"1.25 fold enrichment (6-mer frequency, TF over GST control)"
same,binding signal,ELF4,"1.22 fold enrichment (6-mer frequency, TF over GST control)"
same,binding signal,ELK4,"1.3 fold enrichment (6-mer frequency, TF over GST control)"
same,binding signal,ETV2,"1.19 fold enrichment (6-mer frequency, TF over GST control)"
same,binding signal,ELF3,"1.29 fold enrichment (6-mer frequency, TF over GST control)"
same,binding signal,CRX,"1.38 fold enrichment (6-mer frequency, TF over GST control)"
same,binding signal,ETV1,"1.26 fold enrichment (6-mer frequency, TF over GST control)"
